Measured values reported in PubChem BioAssay (NCI).
This is part of a sample that, as a whole, favours compounds with a hit. Of some 83,000 tested, about 20% had one in any assay.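 Method: cells in 96-well plates; compound added at one concentration; 48 h incubation; percent growth measured; values under 10 scored active.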 Calls of active or inactive are those of the source.

The molecules below were run on HL-60(TB) leukemia (assay: NCI-60 one-dose screen, 48 h (100 = growth as untreated, 0 = no growth, -100 = all killed)). Conditions: 10 µM unless noted.

| SMILES | growth |
| --- | --- |
| N#Cc1cccc(NC(=O)c2cc(-c3ccc(F)cc3F)ccc2O)c1 | -29.2% (active) |
| Cc1[nH]c(C(=O)Nc2ccc(C(=O)NCC3CCNCC3)cc2OC(C)C)c(Cl)c1Cl | 73.1% (inactive) |
| O=C(Nc1ccc2c(ccn2Cc2ccccn2)c1)c1cnccn1 | 131% (inactive) |
| O=C(CNc1nc(-c2cccc([N+](=O)[O-])c2)cs1)Nc1cccc(Cl)c1 | 105% (inactive) |
| COC(=O)c1cccc(NC2=C(Cl)C(=O)C(C)=C(C)C2=O)c1 | 60.4% (inactive) |
| COc1ccc(-n2c(SCC(=O)Nc3ccc(-c4nc5ccccc5[nH]4)cc3)nc3ccccc3c2=O)cc1 | 45.6% (inactive) |
| CS(=O)(=O)c1ccc(/C(=N/N=C(N)N)c2ccc(F)cc2)cc1 | 97.8% (inactive) |
| [Cl][Ru].c1ccc(-c2cc(-c3ccccn3)nc(-c3ccccn3)c2)cc1.c1ccc(-c2ccnc3c2ccc2c(-c4ccccc4)ccnc23)cc1 | -29.2% (active) |
| O=C(CNc1nc(-c2cccc([N+](=O)[O-])c2)cs1)Nc1cccc([N+](=O)[O-])c1 | -9.99% (active) |
| COc1cc(/C=C/C(=O)c2ccccc2)ccc1Oc1nc(NCCO)nc(N2CCOCC2)n1 | 81.6% (inactive) |
| O=C(COc1ccc(C2SCC(=O)N2c2ccccc2)cc1)c1ccccc1 (stereo not given) | 96.2% (inactive) |
| Nc1cc(F)ccc1NC(=O)c1ccc(NC(=O)C/C=C/c2cccnc2)cn1 | 11.3% (inactive) |
| CCNC(=O)N1CCc2cc(OC)c(OCCc3ccc(OC)c(N)c3)cc2C1c1cc(C)c(C)cc1C (stereo not given) | 22.1% (inactive) |
| O=C1NC(=O)c2c1c1c3ccccc3ccc1c1[nH]c3ccccc3c21 | 16.8% (inactive) |
| CN1CCN(c2ccc(/C=N/n3cnc4oc(-c5ccccc5)cc4c3=N)cc2)CC1 | 121% (inactive) |
| CCN(CC)S(=O)(=O)c1ccc(-c2nc(C(Cl)Cl)nc3cc(C)nn23)cc1 | -9.17% (active) |
| CCN1CCN(c2ccc(NC(=O)Nc3ccc4c(ccn4-c4ccnc(C(=O)NC)c4)c3)cc2C(F)(F)F)CC1 | 96.6% (inactive) |
| Nc1nc(-c2cccc([N+](=O)[O-])c2)c(N=Nc2ccc([N+](=O)[O-])cc2Cl)s1 | 6.8% (active) |
| O=C1/C(=C/C=C/c2ccco2)SC(=S)N1c1ccccc1 | 51.8% (inactive) |
| COc1ccc(Oc2ccc(C3CC(c4cc(OC)c(OC)c(OC)c4)=NN3C(C)=O)cc2)cc1 (stereo not given) | -14.9% (active) |

| SMILES | growth |
| --- | --- |
| C[C@@H](Nc1ncnc2ccc(-c3cnc(Cl)c(NS(C)(=O)=O)c3)cc12)c1ccccc1 | 39% (inactive) |
| CN1C(=O)N(C)C2C1NN=c1s/c(=C\c3ccccn3)c(=O)n12 (stereo not given) | 101% (inactive) |
| COc1ccc2c(c1)c(-c1nc(N)nnc1-c1c[nH]c3ccccc13)cn2C | 3.5% (active) |
| C#C[C@]1(O)CC[C@H]2[C@@H]3CC=C4c5sc(Nc6cc(C)cc(C)c6)nc5CC[C@]4(C)[C@H]3CC[C@@]21C | -2.89% (active) |
| COc1cc(O)c2c(c1)[C@H]1O[C@@H]1C[C@H](O)[C@H](O)C(=O)/C=C\C[C@H](C)OC2=O | 0.185% (active) |
| c1ccc(-c2c(-c3ccccc3)[n+](Cc3ccc4ccccc4c3)c(-c3ccccc3)n2Cc2ccc3ccccc3c2)cc1 | -59.9% (active) |
| CC(C)[C@H]1c2[nH]c3ccccc3c2C[C@H]2C(=O)N(CCCCCCC(=O)NO)CC(=O)N12 | 96.1% (inactive) |
| COc1ccc([C@@H]2c3[nH]c4ccccc4c3C[C@H]3C(=O)N(C4CCN(CC5CCCCC5)CC4)CC(=O)N23)c(OC)c1 | 47.7% (inactive) |
| FC(F)(F)c1cc(Nc2cccc(Oc3ccc(NC4=NCCN4)nc3)c2)ccc1Cl | -52.5% (active) |
| Cn1cc(-c2nn3cc(-c4ccncc4)nc3s2)c2cc(Br)ccc21 | 17.3% (inactive) |
| N#Cc1c(-c2cccs2)cc(-c2cnccn2)nc1SCC(=O)N/N=C/c1ccccc1 | 110% (inactive) |
| O=C(N/N=C/c1ccc[nH]1)c1[nH]c2ccc(Br)cc2c1-c1ccccc1 | -39.1% (active) |
| C/C(=N/NC(N)=S)c1ccc(Nc2nc(SCC(C)C)nc(-c3ccc(F)cc3)c2C#N)cc1 | 73.9% (inactive) |
| NS(=O)(=O)c1ccc(-n2cc(CC=O)nn2)cc1 | 105% (inactive) |
| COc1ccc(-c2cc(-c3cccc4ccccc34)n3c(n2)nc2ccccc23)cc1OC | -7.71% (active) |
| O=C(/C=C/C=C/c1csc(Br)n1)NO | 58.4% (inactive) |
| O=C(COc1ccc(/C=C2\SC(=O)NC2=O)cc1)Nc1ccc(C(=O)/C=C/c2cc3ccccc3nc2Cl)cc1 | 79.6% (inactive) |
| Cn1c2nc3ccccc3c-2cc2ccccc21 | 41.6% (inactive) |
| COc1ccc(C2CC(c3cccc(OCCCCOc4cccc(C5=NN(C(C)=O)C(c6ccc(OC)cc6)C5)c4)c3)=NN2C(C)=O)cc1 (stereo not given) | 46.2% (inactive) |
| CC1CCN(CC(=O)Nn2c(COc3ccccc3)nc3ccccc3c2=O)CC1 | 80.3% (inactive) |
